Shown are actives, neighbours in structure and some others; about 2.4% of the full set was active somewhere.
PINK1 modulator – A Quantitative High throughput Screen to Identify Chemical Modulators of PINK1 Expression | PINK1 immunofluorescence, high-content cytometry, 24 h | Potency, µM (series often up to 76.6 µM), without a hit: at the top dose activation (PINK1 increase), most hits filed as activators | hit rate 0.2% among 410,000; active = well fitted activation curve with a large enough effect; inconclusive = small, poorly fitted or top-dose-only effect; cell line not stated here; also: % of control where 0% means no effect; nearly all actives have a fitted effect of over 65% in size
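Decision-based qHTS: stable cells, 24 h exposure to five compound concentrations, CCCP as control. Fixed cells stained for PINK1 plus nuclear, mitochondrial and cell markers, cytometer read.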
A549 tox – Nrf2 qHTS screen for inhibitors: counterscreen for cytotoxicity; Potency, µM (doses to about 46 µM), for the others: at the top dose activity change, negative = cytotoxicity, usual class: inhibitors; A549 ARE-Fluc cells, CellTiter-Fluor viability, 18-24 h; hit rate 0.16% among 390,000; also: % is scaled to controls: 0 for no effect and ±100 for the full control effect
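A549 ARE_Fluc cells in 5% FBS OPTI-MEM were exposed to compounds in concentration-response for 18-24 h at 37 deg C. Viability was read by CellTiter-Fluor fluorescence (Ex 405/Em 525) after 30 min, before the luciferase read.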
Nrf2 activator – qHTS of Nrf2 Activators; AREc32 ARE-luciferase reporter (MCF7-derived line), luminescence, 24 h; Potency, µM (top dose mostly 46.1 µM), inactives show top-dose activation, usual class: activators; hit rate 0.31% among 410,000; AID 624171, 2012; also: % of control where 0% means no effect; nearly all actives have a fitted effect of over 65% in size
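ARE activation measured as luciferase luminescence (Steady-Glo, 30 min RT) in AREc32_Fluc cells after 24 hr compound exposure at 37 deg C, 5% CO2; cells seeded overnight at 1000/well in OPTI-MEM, 5% FBS.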
Epigenetic reg – Quantitative High-Throughput Screen for Regulators of Epigenetic Control | murine LDR cells, GFP reporter derepression, 30 h | Potency, µM (doses to about 53.9 µM), for inactives: at the top dose GFP activation, actives largely listed as activators | hit rate 0.2% among 280,000 | AID 1865, 2009; also: % of control where 0% means no effect; nearly all actives have a fitted effect of over 60% in size
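Reporter derepression read as number of fluorescent GFP-positive objects, 20-120 um in size, counted by laser-scanning cytometer. Mouse LDR line with an epigenetically silenced CMV-GFP locus; compound incubation 30 h, 37 C.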
Nrf2 inh – Nrf2 qHTS screen for inhibitors; hit rate 2.1% among 360,000; A549 ARE-Fluc reporter, luciferase luminescence, 18-24 h; Potency, µM (highest dose often 46 µM), for inactives: top-dose activity change, negative = inhibition, most hits filed as inhibitors; also: % is scaled to controls: 0 for no effect and ±100 for the full control effect; nearly all actives have a fitted effect of over 60% in size
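A549 ARE_Fluc cells, 5000/well, 5% FBS OPTI-MEM; compounds in dose-response, 18-24 h at 37 °C/5% CO2; CellTiter-Fluor viability read (Ex 405/Em 525), then BugLite luciferase luminescence = Nrf2 activity.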
* marks the source's active call; other numbers are inactive results; ? = inconclusive; . = no result shown; [ ] = remark or other dose. Unless noted, calls follow the shape of the dose curve; as a rule, active = well fitted curve in the direction sought with a large enough effect; inconclusive = small, poorly fitted or top-dose-only effect, or another doubt; inactive = no such curve, though single readings can be large; an effect the other way counts as inactive or inconclusive. Potency is read from the fitted curve at half-maximal effect.

SMILES	PINK1 modulator	A549 tox	Nrf2 activator	Epigenetic reg	Nrf2 inh
CN(CC(=O)NCc1ccccc1)CC(=O)Nc1ccc(Cl)c(C(F)(F)F)c1	2.6%	-1.3%	2.6%	.	-15.4%
COc1ccc2cc3cc(C(=O)NCc4ccco4)oc3nc2c1	-1.2%	-24.6%	4.2%	-1.0%	5.17µM*
CCCN(CCC)CCCNC(=O)c1cc2cc3ccc(Cl)cc3nc2o1	-1.3%	4.5%	-1.4%	.	12.7%
O=C1CCc2cc(-c3csc(-c4ccc(O)cc4)n3)ccc2N1	5.9%	.	.	.	.
COc1ccc(NS(=O)(=O)c2ccc(N/N=C(\C)c3ccncc3)c([N+](=O)[O-])c2)cc1	0.3%	?	-0.1%	-0.9%	20.6µM*
COc1ccc(Cl)cc1NC(=O)CSc1cn(CC(=O)N2CCCC2)c2ccccc12	3.1%	-3.3%	0.4%	3.6%	-23.9%
N=c1oc2cc(O)ccc2cc1C(=O)Nc1ccc(F)cc1	14.1µM*	23.8%	1.8%	.	-18.2%
CC(=O)Nc1ccc(C(=O)Nc2ccc(S(=O)(=O)NCC3CCCO3)cc2)cc1 (configuration not stated)	0.7%[38.3 µM]	2.6%	-0.1%	0.3%	1.5%
C=C1C=C(C(F)F)n2ncc(C(=O)N3CCN(c4ccccc4)CC3)c2N1	8.1%	.	.	.	.
Cc1ccc(C(=O)/C=C\C(=O)c2ccc(C)cc2)cc1	2.2%	3.6%	4.0%	0.0%	?
COc1cccc(-c2nc(=S)c3c(n2Cc2ccco2)CCCC3)c1	6.31µM*	9.7%[1.84 µM]	12.9%	-1.1%	2.9%
O=C(NCC1CCN(c2ccc(S(=O)(=O)N3CCOCC3)cc2)CC1)Nc1ccccc1F	3.7%	-4.7%	0.4%	.	-28.8%
CCC1CCCCN1S(=O)(=O)c1ccc(C(=O)Nc2nnc(-c3cccs3)o2)cc1 (configuration not stated)	1.7%	?	-0.5%	1.0%	5.01µM*
O=[N+]([O-])c1ccc(NNC(=S)Nc2ccccc2)cc1	14.1µM*	?	6.9%	-2.4%	?
CCC(C)NC(=O)c1nn(-c2ccc(C)cc2)nc1CO (configuration not stated)	-0.9%	-6.3%	3.4%	0.2%	-3.5%
CCS(=O)(=O)Nc1cc(C(=O)N2CCCN(C=O)CC2)c2c(c1)nc(-c1ccccc1)n2C	-0.3%	.	.	.	.
NC(=S)n1[nH]c(-c2ccc([N+](=O)[O-])cc2)c(N=Nc2ccc(O)cc2)c1=O	0.6%	-9.5%	2.6%	3.1%	?
CCOc1ccc(CCNC(=O)c2ccc(-c3nc(COc4ccc(C)cc4)c(C)o3)cc2)cc1	-0.3%	1.6%	-1.0%	0.0%	10.3%
OCCNc1c2ccccc2nc2c(F)c(F)c(F)c(F)c12	3.1%	7.1%	11.2µM*	?	4.8%
CC(C)CCNC(=O)c1cccc(S(=O)(=O)N2CCc3ccccc32)c1	-0.3%	2.0%	-0.3%	-0.7%	-0.7%
O=[N+]([O-])c1ccc(N2CCN(C(=S)Nc3ccc(F)cc3F)CC2)cc1	-1.3%	?	3.4%	2.4%	23.1µM*
COC(=O)c1ccc2c(c1)C(C)(C)C(/C=C/c1ccc(OC)c(OC)c1OC)=[N+]2C	-1.9%	?	-3.3%	0.9%	16.4µM*
Cc1ccc(C)c(CN2C(=O)c3ccccc3S(=O)c3ccc(C(=O)N(C)Cc4ccccc4)cc32)c1 (configuration not stated)	-0.9%	-26.4%	0.3%	-0.3%	20.6µM*
CN1C(=O)c2[nH]nc(-c3ccc(F)cc3)c2C1c1cccc(O)c1 (configuration not stated)	0.5%	-2.0%	5.0%	-1.0%	-0.3%
O=[N+]([O-])c1ccccc1N/N=C\c1ccccc1F	1.0%	-18.5%	?	3.7%	?
SMILES	PINK1 modulator	A549 tox	Nrf2 activator	Epigenetic reg	Nrf2 inh
COc1ccc(CN(C)S(=O)(=O)c2nnc(NC(=O)C(C)C)s2)cc1OC	1.3%	-4.4%	0.6%	0.0%	?
O=C(NCC1Cc2cccc(-c3cccnc3)c2O1)c1cc(-c2ccccc2)n[nH]1 (configuration not stated)	-0.4%	.	.	.	.
COc1ccc(CC2(CO)CCN(CC3=Cc4cc(Cl)ccc4OC3)CC2)cc1	-3.0%	-23.1%	2.5%	-0.1%	13µM*
Clc1ccc(/C=C/c2ccnc3ccccc23)cc1	-0.1%	.	.	.	.
Cc1ccc(Nc2nc3nonc3nc2Nc2cccc(C(F)(F)F)c2)cc1Cl	?	7.31µM*	-1.6%	-2.6%	3.26µM*
COC(=O)c1c(C)oc2ccc(N(C(=O)c3ccncc3)S(=O)(=O)c3ccc(C)cc3)cc12	0.9%	?	-0.3%	1.0%	10.3µM*
Cc1oc(-c2ccccc2NC(=O)C2CCCO2)nc1CNC(=O)c1cc(F)c(F)cc1F (configuration not stated)	1.5%	.	.	.	.
COc1ccc(NC(=O)c2cc3ccc(O)cc3o/c2=N\O)cc1	4.3%	?	3.2%[9.22 µM]	.	2.06µM*
O=[N+]([O-])c1ccc(O)c(C(C#Cc2ccccc2)N2CCOCC2)c1 (configuration not stated)	39.8µM*	3.1%	15.9%	0.0%	5.5%
Cc1ccc(-c2nn(-c3ccccc3)cc2C2CC(c3ccccc3)=NN2C(=O)CCC(=O)O)cc1 (configuration not stated)	-2.4%	-6.7%	-0.2%	0.1%	20.6µM*
COc1cc2c(NC3CCN(C(C)C)CC3)nc(N3CCCN(C)CC3)nc2cc1OCCOCCN1CCCC1	0.4%	.	.	.	.
CCN(C(=O)Cn1nnc2sc(-c3ccccc3)cc2c1=O)c1cccc(C)c1	-0.1%	10.8%	4.47µM*	-1.6%	26.1%
O=C(CCN1C(=O)/C(=C/c2ccccc2F)SC1=S)NCCCN1CCOCC1	0.0%	?	7.0%	.	?
Cn1c(=O)c(Sc2ccccc2)c(O)c2ccccc21	2.5%	-7.2%	-0.5%	3.0%	-5.7%
CC(C)CN(C(=O)COC(=O)C12CC3CC(CC(C3)C1)C2)c1c(N)n(Cc2ccccc2)c(=O)[nH]c1=O	-1.6%	?	-0.4%	.	25.9µM*
COc1ccc(CN2CCc3nnc(CCc4ccccc4)n3CC2)c(OC)c1C	0.0%	.	.	.	.
COc1ccc(CN(CCN(C)C)c2ncccn2)cc1	.	.	.	-1.3%	.
[2H]C(CCOS(N)(=O)=O)c1ccc(C(C)(C)C)cc1 (configuration not stated)	7.2%	-2.8%	-1.3%	.	5.17µM*
COc1cc(C2c3[nH]c4ccccc4c3CC3C(=O)N4C(Cc5c([nH]c6ccccc56)C4c4cc(OC)c(OC)c(OC)c4)C(=O)N32)cc(OC)c1OC (configuration not stated)	.	.	.	1.1%[10.1 µM]	.
CCCC(=O)Nc1nnc(SCC)s1	-0.4%	-0.6%	2.7%	-1.3%	1.8%
O=C(COc1ccccc1-c1nc(-c2ccccc2)no1)Nc1ccccc1[N+](=O)[O-]	-0.3%	4.2%	21.8%	16.0%	18.4µM*
O=C(Cc1ccccc1F)Nc1nc(-c2ccc(F)cc2)cs1	5.7%	-11.7%	6.6%	.	5.7%
